Data reported in PubChem BioAssay (Tox21).
Inconclusive results are not listed. Activity calls are given as the source filed them. Unless noted, calls come from the whole dose curve; as a rule, active = well fitted curve in the direction sought with a large enough effect in the repeat runs; inconclusive = weak or mixed curves; inactive = no such curve, though single readings can be large; an effect the other way counts as inactive or inconclusive.

Key:
[1] = A CellTox Green Cytotoxicity Assay to monitor cytotoxicity in HEK293 cells - 8 hour (AID 1224884); note: nearly all actives have a fitted effect of over 35% in size
In short: (§1)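 HEK293 cells, 600/well, were preincubated 5 hours and then exposed to compounds at 37 C for up to 40 hours. A cell-impermeant cyanine dye staining dead-cell DNA was read by fluorescence at 0, 8, 16, 24, 32 and 40 h time points.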

[2] = qHTS RealTime-Glo MT Cell Viability Assay in HepG2 cells - 0 hour (AID 1224889); note: nearly all actives have a fitted effect of over 50% in size
In short: (§2)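 HepG2 cells (600/well) were dispensed with RealTime-Glo reagents, incubated 5 h at 37 °C, then treated with compounds in DMSO for up to 40 h. Nonlytic NanoLuc luminescence reflecting viable cells was read at each stated time point.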

[3] = A CellTox Green Cytotoxicity Assay to monitor cytotoxicity in HepG2 cells - 8 hour (AID 1224890); note: nearly all actives have a fitted effect of over 45% in size; note: potency is the fitted concentration of half-maximal effect
In short: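 HepG2 cells, 600/well, preincubated 5 h with CellTox Green dye, then exposed to Tox21 compounds in DMSO at 37 C for up to 40 h. Dead-cell DNA fluorescence read at the indicated time point.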

[4] = qHTS assay to identify small molecule antagonists of the estrogen receptor alpha (ER-alpha) signaling pathway using the BG1 cell line in the presence of 0.1 nM 17-beta-estradiol - cell viability counter screen (AID 1259241); note: nearly all actives have a fitted effect of over 40% in size; note: potency is the fitted concentration of half-maximal effect
In short: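 The cell line endogenously expresses full-length ER-alpha and carries four EREs driving luciferase. Cells are cultured 5 days hormone-free, treated 22 hr with compounds and 0.1 nM estradiol, then viability is read by fluorescence.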

[5] = qHTS assay to identify small molecule antagonists of the androgen receptor (AR) signaling pathway using the MDA cell line in the presence of 0.5 nM R1881 - cell viability counter screen (AID 1259242); note: nearly all actives have a fitted effect of over 45% in size
In short: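 MDA-kb2 cells (MMTV-luciferase, AR/GR responsive) were treated with compounds plus 0.5 nM R1881 (final) for 16 hr at 37C, 0% CO2. Viability was then read in the same wells as live-cell protease fluorescence (CellTiter-Fluor, 30 min).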

[6] = biological target: Estrogen receptor (Homo sapiens) (UniProt P03372); test: qHTS assay to identify small molecule antagonists of the estrogen receptor alpha (ER-alpha) signaling pathway using the BG1 cell line in the presence of 0.1 nM 17-beta-estradiol (AID 1259244); note: nearly all actives have a fitted effect of over 50% in size
In short: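 VM7Luc4E2 cells (endogenous full-length ER-alpha, 4×ERE-luciferase), kept 5 days in phenol red-free, charcoal-stripped FBS medium; 4,000 cells/well. Compounds added with 0.1 nM (final) 17beta-estradiol, 22 hr at 37C; luminescence read with ONE-Glo after 30 min.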

[7] = qHTS assay to identify small molecule phospholipidosis (PLD) inducers (AID 1259344; active = well fitted curve in the direction sought with a large enough effect; an effect the other way counts as inactive or inconclusive)
In short: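 Fluorescent phospholipid staining (LipidTOX Red) measured by automated microscopy in fixed HepG2 cells after 24 h treatment; nuclei counterstained with Hoechst 33342; amiodarone as reference inducer.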

[8] = qHTS assay to identify small molecule HDAC inhibitors - cell viability counter screen (AID 1259365); note: series mostly up to about 92 µM; nearly all actives have a fitted effect of over 50% in size
In short: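 Viability readout: CellTiter-Glo luminescence. Wild-type HCT-116 cells, 2hr compound treatment following overnight attachment at 37 C.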

[9] = qHTS assay to identify small molecule agonists of the sonic hedgehog signaling (Shh) pathway - cell viability counter screen (AID 1259366); note: nearly all actives have a fitted effect of over 50% in size; note: potency is the fitted concentration of half-maximal effect
In short: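 Viability measured fluorometrically (CellTiter-Fluor, 1hr, 37C) in 3T3 Gli1-Luc reporter cells after 23hr compound exposure within a 24hr incubation at 37C/5% CO2.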

[10] = qHTS assay to identify small molecule antagonists of the sonic hedgehog signaling (Shh) pathway - cell viability counter screen (AID 1259367); note: nearly all actives have a fitted effect of over 55% in size; note: potency is the fitted concentration of half-maximal effect
In short: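 Using CellTiter-Fluor, viability of Gli1-Luc reporter 3T3 cells is read by fluorescence in the wells used for the Shh luciferase assay. Treatment lasts 23 hr with conditioned medium, then reagent 1 hr at 37C.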

[11] = qHTS assay to identify small molecule agonists of the sonic hedgehog signaling (Shh) pathway (AID 1259368; calls by dose curve;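 note: NIH/3T3-derived 3T3Gli1-Luc cells carrying a stable Gli1-driven firefly luciferase reporter; series mostly up to about 92 µM; nearly all actives have a fitted effect of over 15% in size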)
In short: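 NIH/3T3-derived 3T3Gli1-Luc cells with stably integrated Gli1-driven firefly luciferase, 2,000 cells/well, compounds added after 4 hr. Incubated 24 hr at 37C, 5% CO2; luminescence read after 30 min with luciferase reagent at room temperature.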

[12] = qHTS assay to identify small molecule antagonists of the sonic hedgehog signaling (Shh) pathway (AID 1259369; calls by dose curve; note: nearly all actives have a fitted effect of over 45% in size; note: potency is the fitted concentration of half-maximal effect)
In short: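 NIH/3T3-derived Gli1-Luc reporter cells plated 4 h, dosed with compound, then stimulated with conditioned medium for 24 h at 37 C. Firefly luciferase luminescence read after 30 min with detection reagent at room temperature.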

[13] = qHTS RealTime-Glo MT Cell Viability Assay in HEK293 cells - 24 hour (AID 1224886); note: nearly all actives have a fitted effect of over 50% in size; note: potency is the fitted concentration of half-maximal effect
In short: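 HEK293 cells seeded with NanoLuc/prosubstrate reagent, rested 5 h at 37 C, then dosed and kept at 37 C up to 40 h. Nonlytic real-time luminescence from viable cells read at 0, 8, 16, 24, 32 and 40 h.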

[14] = qHTS RealTime-Glo MT Cell Viability Assay in HEK293 cells - 8 hour (AID 1224887)
In short: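 600 cells/well were plated with the nonlytic NanoLuc/prosubstrate reagent, pre-incubated 5 h, then given 23 nL of compound in DMSO. Incubation at 37 C for 40 h, with luminescence from viable-cell-reduced substrate read repeatedly from 0 h.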

[15] = A CellTox Green Cytotoxicity Assay to monitor cytotoxicity in HEK293 cells - 16 hour (AID 1224888); note: nearly all actives have a fitted effect of over 35% in size
In short: as §1

[16] = qHTS assay to identify small molecule HDAC inhibitors (AID 1259364); note: top concentration of the series differs between compounds; nearly all actives have a fitted effect of over 45% in size
In short: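 Wild-type HCT-116 cells, plated overnight at 37 C, exposed to compounds 2 hr at 37 C; luminogenic HDAC-Glo substrate then added 30 min at room temperature. Luminescence reports relative endogenous class I/II HDAC activity.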

[17] = qHTS RealTime-Glo MT Cell Viability Assay in HepG2 cells - 16 hour (AID 1224885); note: nearly all actives have a fitted effect of over 50% in size; note: potency is the fitted concentration of half-maximal effect
In short: as §2

[18] = biological target: Androgen receptor (Homo sapiens) (UniProt P10275); test: qHTS assay to identify small molecule antagonists of the androgen receptor (AR) signaling pathway using the MDA cell line in the presence of 0.5 nM R1881 (AID 1259243); note: nearly all actives have a fitted effect of over 50% in size; note: potency is the fitted concentration of half-maximal effect
In short: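 MDA-kb2 cells (MMTV-luciferase, responsive to AR and GR) at 3,000/well, rested 5 h at 37C, 0% CO2, then given compounds plus 0.5 nM R1881 (final) for 16 hr. Luciferase read with ONE-Glo after 30 min at room temperature.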

[19] = biological target: Estrogen receptor beta (Homo sapiens) (UniProt Q92731); test: qHTS assay to identify small molecule agonists of the estrogen receptor beta (ER-beta) signaling pathway (AID 1259377; active = well fitted activation curve with a large enough effect in the signal ratio in the repeat runs, not every such curve was filed as active; the % refers to the signal ratio)
In short: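 A UAS-controlled beta-lactamase reporter in ER-beta-UAS-bla HEK293T cells reports receptor activation. Compounds act for 16 hr at 37C in 2% charcoal-stripped serum, and a FRET substrate is read by fluorescence after 2 hours.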

[20] = biological target: Estrogen receptor beta (Homo sapiens) (UniProt Q92731); test: qHTS assay to identify small molecule antagonists of the estrogen receptor beta (ER-beta) signaling pathway (AID 1259378; active = well fitted inhibition curve with a large enough effect in the signal ratio in the repeat runs, not every such curve was filed as active; the % refers to the signal ratio)
In short: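 Antagonist mode: compounds added to beta-lactamase reporter HEK293T ER-beta-UAS cells stimulated with E2 (1nM final), 16 hr at 37C. LiveBLAzer B/G FRET substrate, 2 hours room temperature, fluorescence read-out.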

Measured: Potency

Sequence of Androgen receptor (Homo sapiens) (P10275 whole entry, looked up): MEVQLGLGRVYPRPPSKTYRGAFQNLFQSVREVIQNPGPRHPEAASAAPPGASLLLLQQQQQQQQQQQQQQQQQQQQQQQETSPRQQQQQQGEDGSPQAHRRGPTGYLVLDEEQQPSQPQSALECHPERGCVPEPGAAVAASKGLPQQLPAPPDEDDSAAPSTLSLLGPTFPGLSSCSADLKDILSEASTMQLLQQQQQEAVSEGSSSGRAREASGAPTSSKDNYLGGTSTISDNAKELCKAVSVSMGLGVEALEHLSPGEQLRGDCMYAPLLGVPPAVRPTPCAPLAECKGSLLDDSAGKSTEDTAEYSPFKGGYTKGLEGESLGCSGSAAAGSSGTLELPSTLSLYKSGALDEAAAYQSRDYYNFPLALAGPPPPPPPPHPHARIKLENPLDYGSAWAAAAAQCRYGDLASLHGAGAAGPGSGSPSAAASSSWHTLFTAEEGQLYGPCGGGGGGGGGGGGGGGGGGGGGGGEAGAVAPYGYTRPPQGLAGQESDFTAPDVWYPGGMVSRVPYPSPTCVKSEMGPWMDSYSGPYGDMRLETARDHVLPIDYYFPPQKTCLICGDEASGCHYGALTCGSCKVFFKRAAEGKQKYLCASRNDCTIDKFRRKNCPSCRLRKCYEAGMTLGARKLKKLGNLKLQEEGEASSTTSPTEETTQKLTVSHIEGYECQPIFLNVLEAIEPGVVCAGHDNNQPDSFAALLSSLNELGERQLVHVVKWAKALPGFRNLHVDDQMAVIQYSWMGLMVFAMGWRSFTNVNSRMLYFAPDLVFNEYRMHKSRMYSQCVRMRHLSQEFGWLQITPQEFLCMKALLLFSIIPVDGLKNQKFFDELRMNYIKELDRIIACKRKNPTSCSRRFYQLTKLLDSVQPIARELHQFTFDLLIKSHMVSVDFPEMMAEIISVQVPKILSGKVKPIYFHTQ
Sequence of Estrogen receptor (Homo sapiens) (P03372 whole entry, looked up): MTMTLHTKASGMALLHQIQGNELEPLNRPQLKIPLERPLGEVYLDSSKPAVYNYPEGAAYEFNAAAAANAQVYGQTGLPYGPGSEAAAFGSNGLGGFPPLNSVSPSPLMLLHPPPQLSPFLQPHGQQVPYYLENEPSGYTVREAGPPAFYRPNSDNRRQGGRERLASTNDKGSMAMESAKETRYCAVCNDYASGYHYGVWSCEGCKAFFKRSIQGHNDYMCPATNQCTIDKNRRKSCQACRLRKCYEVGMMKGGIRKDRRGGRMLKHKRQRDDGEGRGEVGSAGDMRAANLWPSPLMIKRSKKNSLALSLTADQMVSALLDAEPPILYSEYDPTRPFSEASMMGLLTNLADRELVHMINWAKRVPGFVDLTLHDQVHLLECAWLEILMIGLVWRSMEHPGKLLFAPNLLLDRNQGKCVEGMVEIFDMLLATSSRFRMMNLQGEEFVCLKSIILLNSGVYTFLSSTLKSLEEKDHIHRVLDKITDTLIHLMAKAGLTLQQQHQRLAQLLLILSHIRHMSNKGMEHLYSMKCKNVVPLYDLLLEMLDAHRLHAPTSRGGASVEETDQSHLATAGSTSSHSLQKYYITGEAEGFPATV
Sequence of Estrogen receptor beta (Homo sapiens) (Q92731 whole entry, looked up): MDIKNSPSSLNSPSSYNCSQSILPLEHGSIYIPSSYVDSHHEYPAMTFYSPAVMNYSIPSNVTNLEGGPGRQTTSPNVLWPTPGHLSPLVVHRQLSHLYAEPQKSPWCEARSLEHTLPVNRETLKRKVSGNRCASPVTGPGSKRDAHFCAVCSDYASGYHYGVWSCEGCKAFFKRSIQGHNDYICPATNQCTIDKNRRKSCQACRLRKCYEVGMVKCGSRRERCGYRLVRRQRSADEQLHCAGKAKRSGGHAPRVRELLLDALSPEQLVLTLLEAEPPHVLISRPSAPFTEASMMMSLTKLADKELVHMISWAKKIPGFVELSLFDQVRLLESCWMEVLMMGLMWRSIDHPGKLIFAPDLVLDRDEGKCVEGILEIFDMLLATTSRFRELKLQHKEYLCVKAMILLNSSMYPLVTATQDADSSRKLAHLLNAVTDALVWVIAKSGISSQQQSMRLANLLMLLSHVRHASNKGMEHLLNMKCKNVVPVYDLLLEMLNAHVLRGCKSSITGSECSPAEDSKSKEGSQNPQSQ

O=C(N[C@H](CO)[C@H](O)c1ccc([N+](=O)[O-])cc1)C(Cl)Cl
inactive: [1] | [2] | [3] | [4] | [5] | [6] | [7] | [8] | [9] | [10] | [11] | [12]

CCCCCCCCCCCC(=O)Cl
inactive: [13] | [14] | [15] | [2] | [3] | [4] | [5] | [6] | [16] | [8] | [9] | [10] | [11] | [12]

CC(=O)NC[C@H]1CN(c2ccc(N3CCOCC3)c(F)c2)C(=O)O1
inactive: [7]

CC(=O)[C@]1(O)Cc2c(O)c3c(c(O)c2[C@@H](O[C@H]2C[C@H](N)[C@H](O)[C@H](C)O2)C1)C(=O)c1ccccc1C3=O
active: [17] 12 µM | [13] 0.12 µM | [3] 23.9 µM | [4] 10.6 µM | [18] 0.531 µM | [9] 0.944 µM | [10] 1.19 µM | [12] 0.0133 µM
inactive: [15] | [2] | [6] | [16] | [8] | [11]

CO[C@H](C(=O)[C@@H](O)[C@@H](C)O)C1Cc2cc3cc(O[C@H]4C[C@@H](O[C@H]5C[C@@H](O)[C@H](O)[C@@H](C)O5)[C@@H](O)[C@@H](C)O4)c(C)c(O)c3c(O)c2C(=O)[C@H]1O[C@H]1C[C@@H](O[C@H]2C[C@@H](O[C@H]3C[C@](C)(O)[C@H](O)[C@@H](C)O3)[C@H](O)[C@@H](C)O2)[C@H](O)[C@@H](C)O1 (some centres undefined)
inactive: [7]

NCc1ccco1
inactive: [13] | [14] | [2] | [3] | [4] | [5] | [16] | [8] | [9] | [10] | [11] | [12] | [19] | [20]

C=CCN1C(=O)C(CC(C)C)NC1=S (centres undefined)
inactive: [7]

c1ccc2c(c1)-c1ccc3ccc4cccc5cc-2c1c3c45
inactive: [17] | [13] | [14] | [15] | [2] | [3] | [4] | [16] | [8] | [11]

[Cl][Dy]([Cl])[Cl]
active: [12] 8.63 µM
inactive: [17] | [13] | [14] | [15] | [2] | [3] | [4] | [5] | [6] | [16] | [8] | [10] | [11]

O=C1OC2(c3ccccc31)c1ccc(O)c(Br)c1Oc1c2ccc(O)c1Br
active: [3] 12.3 µM
inactive: [4] | [18] | [16] | [8] | [11] | [12]

C1=CCCC1
inactive: [17] | [2] | [3] | [4] | [5] | [18] | [6] | [16] | [8] | [9] | [10] | [11] | [12]

CCN1CCCC1CNC(=O)c1cc(S(=O)(=O)CC)ccc1OC (centres undefined)
inactive: [7]

CC(C)(C)C(=O)OCC(=O)[C@H]1CC[C@H]2[C@@H]3CCC4=CC(=O)CC[C@]4(C)[C@H]3CC[C@]12C
inactive: [7]

O=P(O)(O)OP(=O)(O)OP(=O)(O)O
inactive: [7]
